Hits are enriched below; roughly 2.2% of the tested compounds scored in any of these assays.
GLP1R inv ag: qHTS of GLP-1 Receptor Inverse Agonists (Inhibition Mode); Glucagon-like peptide 1 receptor (Homo sapiens), P43220; HEK293 GLP-1R CRE-luciferase, luminescence, 24 h; GLP-1R form is constitutively active; Potency, µM (doses to about 38.3 µM), most hits filed as inhibitors; 410,000 compounds, 1.6% hits; note: nearly all actives have a fitted effect of over 55% in size
Target sequence (P43220 whole entry, looked up): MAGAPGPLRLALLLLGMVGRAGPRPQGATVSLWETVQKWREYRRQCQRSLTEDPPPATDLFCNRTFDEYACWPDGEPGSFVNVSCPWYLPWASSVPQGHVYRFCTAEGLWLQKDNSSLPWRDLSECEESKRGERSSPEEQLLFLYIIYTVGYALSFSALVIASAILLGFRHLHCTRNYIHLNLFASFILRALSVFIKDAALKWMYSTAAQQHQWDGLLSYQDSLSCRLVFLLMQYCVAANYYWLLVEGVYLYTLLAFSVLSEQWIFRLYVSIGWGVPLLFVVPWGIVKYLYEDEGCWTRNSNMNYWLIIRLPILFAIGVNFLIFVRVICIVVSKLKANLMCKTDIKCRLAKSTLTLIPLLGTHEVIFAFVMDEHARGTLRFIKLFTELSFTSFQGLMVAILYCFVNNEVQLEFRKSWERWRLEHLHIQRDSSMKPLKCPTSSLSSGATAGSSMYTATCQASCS
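HEK293 cells stably co-expressing constitutively active GLP-1R and a cAMP-responsive luciferase reporter were seeded in DMEM with 10% Nu serum, given compounds after 12 h, and incubated 24 h at 37 deg C. Luminescence was then read.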
uPA generation: qHTS for Inhibitors of Cell Surface uPA Generation; cell surface uPA generation assay, qHTS; Potency, µM (titrated, usually from 38.3 µM), usual class: inhibitors; 330,000 compounds, 0.31% hits; AID 540303, 2011; active = well fitted inhibition curve with a large enough effect; inconclusive = small, poorly fitted or top-dose-only effect; inactive = no such curve, though single readings can be large or run the other way; tested in mouse RAW 264.7 cells; note: nearly all actives have a fitted effect of over 55% in size
CCT chaperon mod: High-Throughput Screening for Modulators of Cytosolic Chaperonin Activity; purified chaperonin ATPase assay, HTRF ADP detection, 30 min; activity change, % (concentration not given with the values), hits read low; 360,000 compounds, 0.3% hits; AID 651819, 2012; in the data active = activity change below about -30%
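TRiC at 40 or 20 nM final (batch-dependent) in 30 mM Tris pH 7.4, 100 mM KCl, 5 mM MgCl2, 1 mM DTT, with compound at single 76 uM and 10 uM ATP, 30 min at 37 deg C. ADP detected by HTRF Transcreener, 665/615 ratio.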
GLP1R cytotox: qHTS of GLP-1 Receptor Inverse Agonists: Cytotox Screen | HEK293 cAMP-luciferase reporter cells, luminescence, 24 h | Potency, µM (titrated, usually from 38.3 µM), hits mostly inhibitors | 410,000 compounds, 0.13% hits;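 note: loss of luciferase light is scored as toxicity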
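Quantitative HTS format, 1536 wells, 200 cells/uL seeded. Compounds: 23 nL, 24 h, 37 °C. Detection: luciferase reagent, luminescence at 12 min RT; decreased signal taken as cytotoxic.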
GLP1R ag: qHTS of GLP-1 Receptor Agonists | Glucagon-like peptide 1 receptor (Homo sapiens), P43220 | HEK293 GLP-1R CRE-luciferase, luminescence, 4-6 h; cells express a hypersensitive GLP-1R form | Potency, µM (highest dose often 45.6 µM), actives largely listed as activators | 380,000 compounds, 0.007% hits
MmCpn inh: Inhibitors of TCP-1 ring complex (TRiC) of Methanococcus maripaludis (MmCpn): qHTS; Chaperonin Mm-Cpn (Methanococcus maripaludis); purified Mm-Cpn ATPase, ADP Transcreener TR-FRET; Potency, µM (top dose mostly 76.9 µM), actives largely listed as inhibitors; 330,000 compounds, 0.031% hits; AID 504842, 2011; note: nearly all actives have a fitted effect of over 80% in size
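Purified archaeal Mm-CPN (25nM final) preincubated 10 min at 37degC with compound, then 10uM ATP for 30 min at 37degC; ADP measured by HTRF Transcreener TR-FRET; buffer 30 mM TRIS pH 7.4, 100mM KCl, 5mM MgCl2, 1mM DTT.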
A number is an active result; – = inactive; ? = inconclusive; · = not tested or not shown. Unless noted, calls come from the whole dose curve; as a rule, active = well fitted curve in the direction sought with a large enough effect; inconclusive = small, poorly fitted or top-dose-only effect, or another doubt; inactive = no such curve, though single readings can be large; an effect the other way counts as inactive or inconclusive.

SMILES	GLP1R inv ag	uPA generation	CCT chaperon mod	GLP1R cytotox	GLP1R ag	MmCpn inh
CC(C)c1ccc(NC(=O)c2cc(S(=O)(=O)NCCC3=CCCCC3)ccc2F)cc1	?	·	·	–	·	·
CC1CC2(C)Oc3ccccc3CC2C(C)C1CNCCCN(C)C (centres undefined)	0.89µM	–	–	?	–	–
CC12CCC(C(=O)n3c1nc1ccccc13)C2(C)C (centres undefined)	1.6µM	–	–	–	–	–
CN(Cc1cnn(Cc2ccccc2)c1)C(=O)c1cccc(S(=O)(=O)N2CCOCC2)c1	?	6.3µM	–	–	–	–
CCc1ccc(NC(=O)CN(c2ccc(Cl)cc2)S(=O)(=O)c2ccsc2C(=O)OC)cc1	3.2µM	·	·	–	·	·
C/C(=N\NC(=S)NCCc1ccccc1)c1cccc(Br)c1	–	·	–	?	–	–
CCC(=O)OCC(=O)[C@@]1(OC(=O)CC)[C@@H](C)C[C@@H]2[C@H]3CCC4=CC(=O)C=C[C@]4(C)[C@@]3(F)[C@@H](O)C[C@@]21C	·	·	·	·	–	·
Cc1ccc2c(c1)COc1c3ccc(C(=O)N[C@@H](C)CO)cc3nn1-2	–	4.5µM	–	–	–	–
CCOc1ccc(NC(=S)N2CCC(c3ccc(C)cc3)C2)cc1 (centres undefined)	10µM	–	–	–	–	–
CCOc1ccc(/C=C/c2nc(C#N)c(N3CCCCC3)o2)cc1	–	·	·	–	·	·
COc1ccc(S(=O)(=O)N2CCC(N3CCN(Cc4ccc(F)cc4)C(=O)C3=O)CC2)cc1	–	·	·	–	·	·
CCCCCCCCCCCCCCCCCCNC(=O)OC1CCN(C(=O)OC[C@H](COC(=O)N(Cc2cccc[n+]2CC)C(=O)c2ccccc2OC)OC)CC1	·	·	·	·	–	·
O=C(N/N=C/c1ccc([N+](=O)[O-])o1)c1ccc(O)cc1	?	7.1µM	–	?	–	–
COc1ccc2c(Cl)c(-c3nnc(SCC(=O)c4ccccc4)n3C)sc2c1	11.2µM	–	–	–	–	–
Cc1cc(C)c(NC(=S)N(CCN2CCCCC2)Cc2ccco2)c(C)c1	?	–	–	?	–	–
CCOc1cccc(NC(=O)/C(C#N)=C/c2cccnc2)c1	–	–	–	–	–	–
COc1ccc(NC(=O)C2CCN(c3nc(C)cc(C)n3)CC2)cc1	–	–	–	–	–	–
Cc1ccc2c(c1)COc1c3ccc(C(=O)NC(C)C)cc3nn1-2	–	7.1µM	–	–	–	–
COc1cc2cccc(OC)c(=O)c2c(O)c1OC	–	–	–	–	–	–
S=C(c1cn(CCOc2cccc3ccccc23)c2ccccc12)N1CCCC1	–	–	–	?	–	50µM
CC(=O)c1ccc(NC(=O)c2sc(-n3nc(C)c(CCC(C)C)c3C)nc2C)cc1	–	·	·	–	·	·
Clc1ccc(OC2CCN(Cc3nc(CC4CC4)no3)CC2)cc1	2µM	–	–	–	–	–
C=CCN(c1ccccc1OC)S(=O)(=O)c1cccc(C(=O)NCc2cccs2)c1	?	–	–	–	–	–
Cc1nc(Nc2ccccc2F)c2oc3ccccc3c2n1	–	–	-49	–	–	–
CCOc1ccc(NC(=O)c2cnc3sc(N4CCOCC4)nn3c2=O)cc1	–	·	·	–	·	·
CCCCN1C(=O)C(O)(c2c[nH]c3ccccc23)c2cc(Br)ccc21 (centres undefined)	?	·	·	–	–	·
C#CCN(C[C@@H]1[C@@H](OC(=O)Nc2cccs2)[C@@H](OC(=O)Nc2cccs2)Cn2c(=O)ccc(=O)n21)S(=O)(=O)c1ccc(C)cc1	2.8µM	·	–	?	–	·
CCOC(=O)c1ccc(NC(=O)c2ccc3c(c2)CCN3S(=O)(=O)c2ccc(Cl)cc2)cc1	–	·	·	–	·	·
CSc1ccc(-c2nc3cccc(C)n3c2Nc2ccc3c(c2)OCO3)cc1	10µM	·	·	–	·	·
N#CC(=C1NC(=O)c2ccccc21)c1nc2ccccc2n1CCO	10µM	·	–	–	–	·
